Data on 40 compounds can be found in PubChem BioAssay (NCI).

Structures are written as SMILES. The panel holds about 83,000 compounds, 20% with a hit somewhere; the sample as a whole holds those more often.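 Activity criterion: percent growth below 10, measured after cells in 96-well plates were exposed to a single compound concentration for 48 hours.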 A number with no mark means an inactive call. Calls of active or inactive are those of the source.

The assay deals with HT29 colon. Description: NCI-60 one-dose screen, 48 h (100 = growth as untreated, 0 = no growth, -100 = all killed). To be noted: 10 µM unless noted. How it is done: Growth inhibition of the HT29 human tumor cell line is measured as a screen for anti-cancer activity. Cells are grown in 96 well plates and exposed to the test compound for 48 hours. Compounds are tested at a single concentration, which is 10^-5 M for most compounds. The reported endpoint is percent growth (GI% or GIPRCNT), where numbers from 0 - 100% represent growth inhibition, and numbers from -100% - 0 represent cell death. For example, a value of 40 represents 60% growth inhibition. A value of 0 means no net growth occurred over the course of the experiment. A value of -40 indicates 40% of cells at the beginning of the experiment died by the end of the experiment. A value of -100 means all cells are dead at the end of the experiment.
NCI-60 Human Tumor Cell Lines Screen was performed using the standard one-dose NCI protocol, which is described in more detail at https://dtp.cancer.gov/discovery_development/nci-60/default.htm.
Compounds with GIPRCNT values below 10 were considered active. Activity score was based on GIPRCNT using the following formula: […]
Score is 0 for GIPRCNT values of 100 or above, 50 for GIPRCNT values of 0, and 100 for GIPRCNT values of -100.
`COc1cc(CNCCc2ccc(Cl)cc2)cc(OC)c1O`: the growth was 64.4%. `N#C[Se]CCN1C(=O)C2C(C1=O)[C@H]1C=C[C@@H]2S1` (stereo not given in full): the growth is 5.94% (active).

On to `O=S(=O)(O)c1ccc(-c2ccc([As](=O)(O)O)cc2)cc1`, for which the growth is 99.1%.

As to `O=[N+]([O-])c1ccc2cnn(CSP(=S)(c3ccccc3)c3ccccc3)c2c1`, the growth is 39.6%. Consider `NS(=O)(=O)c1nc[nH]c1[N+](=O)[O-]`, for which the growth is 93.1%. In the case of `S=P(NC1CCCCC1)(N1CC1)N1CC1`, the growth is 101%.

Turning to `Cc1ccc(C(=O)C2CN(C)CCC2(O)c2ccc(C)cc2)cc1` (stereo not given), the growth is 113%.

On to `[Cl][Hg][n]1cnc2c(Cl)c(Cl)c(Cl)cc21`, for which the growth was 81.2%. Consider `C/C(=N/OC(=O)N(C)C)c1ccc(Cl)cc1Cl`, for which the growth was 105%. For `O=[N+]([O-])c1ccccc1N1CCNCC1` the value was 85.4%; for `Nc1cccc(CC(=O)Nc2ccc(S(=O)(=O)F)cc2)c1`, 91.9%. For `O=C1NC(=S)NC(=O)C1=Cc1ccccc1` the value was 139%. For `CC(=O)[O][Hg][CH2]C1(C)COC(C)([CH2][Hg][O]C(C)=O)CO1` (stereo not given) the value was -25.6% (active); for `COc1cc[c]([Hg][Cl])cc1`, 48.5%; for `Oc1ccc2c3c1O[C@H]1c4[nH]c5ccccc5c4C[C@@]4(O)C(C2)N(CC2CC2)CC[C@]314`, 83.9%.

For `C[C@@H]1CC[C@@H]2[C@@H]1[C@H](OC(=O)/C=C/C1CCCCC1)[C@]1(C3CCCCC3)C[C@@H](OC(=O)CO)[C@@]2(C)O1`, the growth is 31.4%. To `O=C(N/N=C/c1ccc(N(CCCl)CCCl)cc1)c1cc(=O)[nH]c(=O)[nH]1` belongs 101%; to `CC1(C)N=C(N)N=C(N)N1c1cccc(C(=O)Nc2cccc(S(=O)(=O)F)c2)c1`, 109%; to `C#CC1(O)CCC2(C)C(CCC3C4CCC(=O)C4(C)CCC32)C1` (stereo not given), 86.9%. For `COc1ccc(NP2(=O)OCC(C)(N)CO2)cc1` (stereo not given) the value was 98.7%. Consider `C[C@@H]1O[C@@H](O[C@H]2CC[C@@]3(C)[C@H](CCC4[C@@H]3C(O)C[C@]3(C)[C@@H](c5ccc(=O)oc5)CC[C@]43O)C2)[C@H](O)[C@H](O)[C@H]1O` (stereo not given in full), for which the growth was -90.4% (active). `CC12CCC3C(CC=C4CC(O)CCC43C)C1C/C(=C\N1CCOCC1)C2=O` (stereo not given): the growth is 105%.

As to `COc1cc(C2CC(=O)Nc3nc(N)[se]c32)c(OC)c2c1OCO2` (stereo not given), the growth was 98.5%.

Turning to `Cc1ccc(C[As+](c2ccccc2)(c2ccccc2)c2ccccc2)cc1`, the growth is -3.93% (active). For `O=C(Nc1ccc(S(=O)(=O)F)cc1)Oc1ccccc1` the value was 102%. Take `CC1(C)CC2(CC(C)(C)c3cc(O)c(O)cc32)c2cc(O)c(O)cc21`: the growth was 114%. For `CC(=O)C1CCC2C3CC=C4CC(OC(=O)Cc5ccc(N(CCCl)CCCl)cc5)CCC4(C)C3CCC12C` (stereo not given) the value was 83.2%; for `CNC(C)Cc1ccccc1` (stereo not given) (tested in a mixture with another compound), 107%; for `FC(F)=C(F)c1ccccc1`, 104%. As for `O=S(=O)(F)c1ncnc2nc[nH]c12`, the growth is 101%. With `CC1(C)CC(=O)CC(C)(C)N1N=O`, the growth was 99.4%. Consider `Oc1ccc(O)c2c1C1(Cl)C(Cl)=C(Cl)C2(Cl)C1(Cl)Cl`, for which the growth is 66.4%.

`CCN1CC2(CN(CC)C1=S)C(=O)NC(=O)NC2=O`: the growth was 90.3%. Turning to `COC(C)(C)CCC[C@H](C)C/C=C/C(C)=C/C(=O)OC(C)C`, the growth was 88%. `Oc1ccccc1OB(Oc1ccccc1O)N(CCCl)CCCl`: the growth was 85.9%. For `CNC(=O)Oc1ccccc1-c1ccccc1` the value was 101%; for `CO[C@@H]([CH2][Hg][S]C#N)[C@@H]([CH2][Hg][S]C#N)OC`, 79.4%; for `CC[C@]12C=CCN3CC[C@@]4(c5ccc(OC)cc5N(C)[C@H]4[C@@](O)(C(=O)OC)[C@@H]1OC(=O)CCCN1CCN(CCCC(=O)O[C@@H]4[C@]5(CC)C=CCN6CC[C@@]7(c8ccc(OC)cc8N(C)[C@H]7[C@@]4(O)C(=O)OC)[C@@H]65)CC1)[C@@H]32`, -81.3% (active). In the case of `CCOC(=O)/C=C(\C)Nc1ccc(N/C(C)=C/C(=O)OCC)c2c1Oc1ccccc1O2`, the growth was 112%. As for `CCOC(=O)/C(C#N)=C/c1ccc(N(CCCl)CCCl)cc1`, the growth was 92.5%.
